# Assay results from PubChem BioAssay.
# Several values for one entry are separate records, joined by “and”; a condition that tells them apart may be missing. Equal values may be shown once. For some of these results: Entries with a potency or affinity are not part of this list. Activity calls are given as the source filed them.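 How the source made its calls, unless noted: active means normalized viability below 100% at a tested concentration; inactive means the rest.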
# Experiments:
# [1] = biological target: 6-phosphogluconate dehydrogenase, decarboxylating (Homo sapiens) (UniProt P52209); experiment: inhibition of human phosphogluconate dehydrogenase – biochemical, recombinant enzyme, NADPH absorbance, primary screen (AID 1159550;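 active means at least 20% inhibition of 6-phosphogluconate dehydrogenase activity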); conditions: recombinant 6PGD, NADPH absorbance 341 nm; at 10 µM; stronger effect = higher value
# 6-phosphogluconate dehydrogenase, decarboxylating (Homo sapiens), sequence (P52209 whole entry, looked up): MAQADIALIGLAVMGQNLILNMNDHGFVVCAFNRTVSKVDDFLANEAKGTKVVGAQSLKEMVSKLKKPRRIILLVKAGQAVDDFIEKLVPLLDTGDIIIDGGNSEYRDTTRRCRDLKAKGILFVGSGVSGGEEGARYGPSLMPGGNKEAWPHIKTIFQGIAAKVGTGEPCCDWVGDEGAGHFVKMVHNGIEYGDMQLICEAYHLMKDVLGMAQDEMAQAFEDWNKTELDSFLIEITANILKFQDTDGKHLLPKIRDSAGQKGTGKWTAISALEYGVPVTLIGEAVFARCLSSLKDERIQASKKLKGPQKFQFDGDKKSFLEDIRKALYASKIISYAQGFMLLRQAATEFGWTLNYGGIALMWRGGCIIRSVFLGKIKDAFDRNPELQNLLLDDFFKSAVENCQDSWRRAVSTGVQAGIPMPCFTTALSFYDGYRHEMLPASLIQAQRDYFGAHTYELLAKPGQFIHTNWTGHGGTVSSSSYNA
# [2] = EMT-state selective cytotoxicity in co-culture – imaging, PC-3E GFP, TEM4-18 mCherry, primary screen (AID 1345086;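 active means compounds killing one labelled cell type while sparing the other, by normalised counts and ratio limits, not self-fluorescent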;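 on all read-outs here: cells exposed to compound for 72 h before imaging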;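 on red/green cell ratio (normalised): normalised mesenchymal count divided by normalised epithelial count so high means epithelial killing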); conditions: PC-3E GFP / TEM4-18 mCherry co-culture, imaging cell counts, at 1 µM; for red/green cell ratio (normalised): actives lie on both sides, counts scaled to control wells, 1 = unselective
# [3] = blockers of polyQ-driven CASP3 activation – cell-based (AID 1583); conditions: polyglutamine-induced caspase-3 activation, cell assay; stronger effect = higher value;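 tested at 10 µM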
# [4] = yeast 75Q aggregation reduction – 75Q-TubU reporter (AID 1593); conditions: Yeast 75Q polyglutamine aggregation reporter
# [5] = restoration of touch response, mutant HTT neurons – whole organism, C. elegans mechanosensory neurons, N-terminal huntingtin (AID 1599); conditions: C. elegans polyQ-huntingtin mechanosensory neurons, stronger effect = higher value
# [6] = blockers of cytochrome c efflux from mitochondria – biochemical, purified mitochondria (AID 1603); conditions: stronger effect = lower value;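 further: mouse liver mitochondria challenged with calcium chloride; signal normalized to the plate average as 100%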
# [7] = polyglutamine aggregate formation blockers (AID 1604); conditions: polyglutamine-induced protein aggregation inhibition assay; stronger effect = higher value; tested at 2.5 µM
# [8] = glutamate transport activators, MN-1 cells, MN-1 cell line (AID 1612); conditions: MN-1 motor neuron cells, stronger effect = higher value;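 further: tested at 1 µM final; 0% = mean of DMSO vehicle wells on each plate; positive means more glutamate uptake than control and negative means less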
# [9] = 75Q-TubH aggregate inhibition, S. cerevisiae, yeast (AID 1616); conditions: S. cerevisiae 75Q-TubH polyglutamine aggregation suppression; stronger effect = higher value
# [10] = compounds altering circadian rhythm period length – cell-based, LOPAC library, luminescence reporter (AID 2774; call rule not given here;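 further: values are relative to mean of DMSO wells on each plate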); conditions: circadian reporter cells, at 7 µM, actives lie on both sides
# [11] = test system: Hepatitis C virus NS3 helicase; experiment: blockers of NS3h binding to ssDNA – biochemical, fluorescence polarization, LOPAC1280 library, primary screen (AID 687035; in the data active means inhibition above about 37%); conditions: Purified HCV NS3 helicase, Cy5-dT15 ssDNA binding fluorescence polarization; stronger effect = higher value; concentration not given here
# [12] = blockers of cellular phospholipid synthesis – cell-based, LOPAC library, screen 4, primary screen (AID 1347384; call rule not given here); conditions: animal cells, phospholipid biosynthesis inhibition screen; at 10 µM
# [13] = MELAS cybrid and Rieske KO viability enhancers – cell-based, MELAS cybrids, Rieske KO mouse fibroblasts, CellTiter-Glo, primary screen (AID 1508586;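 active means mean z-score across replicates of 1.96 or higher in either the MELAS or the Rieske mutant cell line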;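 further: z relative to plate mean and SD of compound and empty wells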); conditions: low glucose
# [14] = drug combination growth inhibition, ovarian cancer – cell-based, oncology-focused library, rucaparib conditional, profiling panel (AID 1508598); conditions: patient-derived ovarian cancer cells, CellTiter-Glo viability, 144 h, stronger effect = lower value
# [15] = biological target: NAD(+) hydrolase SARM1 (Homo sapiens) (UniProt Q6SZW1); experiment: blocking NAD cleavage by SARM1 SAM-TIR – cell lysate, NAD-Glo luminescence (AID 1508614;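 active means compound whose remaining NAD level is above about 45 nM, limit read from the data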); conditions: SAM-TIR HEK293T lysate NADase, at 1 µM, stronger effect = higher value
# NAD(+) hydrolase SARM1 (Homo sapiens), sequence (Q6SZW1 whole entry, looked up, the tested form may be a part): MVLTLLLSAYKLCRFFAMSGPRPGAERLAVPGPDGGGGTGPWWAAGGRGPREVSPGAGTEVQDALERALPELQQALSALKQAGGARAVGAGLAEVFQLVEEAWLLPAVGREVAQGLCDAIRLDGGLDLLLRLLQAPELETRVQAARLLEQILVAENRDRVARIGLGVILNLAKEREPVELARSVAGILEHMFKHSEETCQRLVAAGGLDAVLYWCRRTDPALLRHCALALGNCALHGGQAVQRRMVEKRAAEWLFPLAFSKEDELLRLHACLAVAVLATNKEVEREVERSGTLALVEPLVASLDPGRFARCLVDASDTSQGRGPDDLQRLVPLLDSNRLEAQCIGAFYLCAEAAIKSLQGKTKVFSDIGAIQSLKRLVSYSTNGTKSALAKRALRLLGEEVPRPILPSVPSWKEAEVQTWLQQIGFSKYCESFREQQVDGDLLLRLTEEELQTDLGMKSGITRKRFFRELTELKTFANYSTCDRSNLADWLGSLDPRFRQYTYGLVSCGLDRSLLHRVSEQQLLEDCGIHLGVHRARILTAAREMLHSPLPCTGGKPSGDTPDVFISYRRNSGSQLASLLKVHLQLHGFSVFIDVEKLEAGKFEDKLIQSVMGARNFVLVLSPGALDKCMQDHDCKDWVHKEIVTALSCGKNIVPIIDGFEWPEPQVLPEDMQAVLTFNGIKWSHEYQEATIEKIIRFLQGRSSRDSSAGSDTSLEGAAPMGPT
# [16] = biological target: Mitogen-activated protein kinase 7 (Homo sapiens) (UniProt Q13164); experiment: Gal4-ERK5 driven luciferase induction – cell-based, HTS, primary screen (AID 1508626;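 active means luciferase signal above three times the same-plate solvent-only control wells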;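 further: luciferase driven by Gal4-ERK5 fusion binding five Gal4 sites before minimal TATA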); conditions: HeLa Gal4-ERK5 transactivation, 18 h, at 5 µM, stronger effect = higher value
# Mitogen-activated protein kinase 7 (Homo sapiens), sequence (Q13164 whole entry, looked up, the tested form may be a part): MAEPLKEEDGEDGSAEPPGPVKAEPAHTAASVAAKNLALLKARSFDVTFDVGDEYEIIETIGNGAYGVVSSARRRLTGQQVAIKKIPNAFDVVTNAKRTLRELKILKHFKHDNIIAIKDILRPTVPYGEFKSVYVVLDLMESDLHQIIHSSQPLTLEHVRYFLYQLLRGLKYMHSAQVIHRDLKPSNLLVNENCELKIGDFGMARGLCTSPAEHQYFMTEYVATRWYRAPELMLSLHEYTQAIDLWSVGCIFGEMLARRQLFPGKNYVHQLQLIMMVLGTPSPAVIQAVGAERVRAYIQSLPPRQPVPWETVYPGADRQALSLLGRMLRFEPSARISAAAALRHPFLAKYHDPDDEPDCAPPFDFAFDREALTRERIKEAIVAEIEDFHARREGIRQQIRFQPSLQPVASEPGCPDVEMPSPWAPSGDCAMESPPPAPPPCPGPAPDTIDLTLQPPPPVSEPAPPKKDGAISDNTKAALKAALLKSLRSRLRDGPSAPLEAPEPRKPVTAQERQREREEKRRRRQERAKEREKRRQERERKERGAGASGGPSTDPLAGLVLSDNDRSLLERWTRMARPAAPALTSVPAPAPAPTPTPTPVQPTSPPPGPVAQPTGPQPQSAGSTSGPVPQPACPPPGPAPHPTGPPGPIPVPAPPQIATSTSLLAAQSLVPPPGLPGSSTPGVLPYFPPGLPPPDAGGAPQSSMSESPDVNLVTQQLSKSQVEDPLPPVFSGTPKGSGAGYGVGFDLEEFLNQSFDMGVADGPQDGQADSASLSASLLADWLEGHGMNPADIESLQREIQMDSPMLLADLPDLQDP
# [17] = galactose survival enhancers in mitochondrial complex I cybrids – cell-based, galactose medium, ATP luminescence, primary screen (AID 1645843;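 active means z-score of at least 1.8 in each of two replicates, scored against plate mean and spread of sample wells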;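 further: positive z means more ATP and so rescue of galactose-driven cybrid death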); conditions: complex I mutant cybrid cells, 72 h, stronger effect = higher value
# [18] = measured here: epithelial PC-3E GFP cell survival
# [19] = measured here: mesenchymal TEM4-18 mCherry cell survival
# [20] = MELAS cybrid survival, CellTiter-Glo 48 h, stronger effect = higher value
# [21] = Rieske KO mouse fibroblast survival, CellTiter-Glo 72 h
structure (smiles),measurement,setting,value
O=C(O)c1cc(=O)c(O)c2c(O)c(O)ccc2c1,inhibition,[1],31% (active)
same,red/green cell ratio (normalised),[2],0.86 (inactive)
same,normalised cell number,[2]; [18],1.29
same,normalised cell number,[2]; [19],1.11
CC[C@H](/C=C/C(C)C1CCC2C3CCC4=CC(=O)CC[C@]4(C)C3CC[C@]12C)C(C)C (some centres not stated),inhibition,[1],11.4% (inactive)
same,red/green cell ratio (normalised),[2],0.98 (inactive)
same,normalised cell number,[2]; [18],0.99
same,normalised cell number,[2]; [19],0.97
CCCCCC1C(=O)CCC1CC(=O)OC (configuration not stated),inhibition,[1],6.35% (inactive)
same,red/green cell ratio (normalised),[2],0.86 (inactive)
same,normalised cell number,[2]; [18],1.26
same,normalised cell number,[2]; [19],1.08
CC/C(=C(\c1ccccc1)c1ccc(OCCN(C)C)cc1)c1ccccc1,inhibition,[3],22.9%
same,score,[4],-1.76
same,rescue above control,[5],2.54
same,cytochrome c release ratio,[6],2.67
same,inhibition of aggregation,[7],58.9%
same,glutamate uptake change,[8],-4.23%
same,aggregation suppression score,[9],-0.635
same,period change,[10],0.115 h (inactive)
same,inhibition,[11],-5% (inactive) and -2% (inactive)
same,inhibition,[1],1.2% (inactive)
same,red/green cell ratio (normalised),[2],1.09 (inactive)
same,normalised cell number,[2]; [18],0.93
same,normalised cell number,[2]; [19],1.01
same,outcome,[12],inactive
same,z-score,[13]; [20],-0.656 (inactive) and -1.22 (inactive)
same,z-score,[13]; [21],0.287 and -0.548
same,viability,"[14]; at 0.000305 µM, OCI-C5x cells, with rucaparib 10 µM, 100% = cells with rucaparib alone",93.5% (active)
same,viability,"[14]; at 0.000305 µM, OCI-C5x cells, without rucaparib",95.2% (active)
same,viability,"[14]; at 0.000305 µM, OCI-P5x cells, with rucaparib 20 µM, 100% = cells with rucaparib alone",89.3% (active)
same,viability,"[14]; at 0.000305 µM, OCI-P5x cells, without rucaparib",83.7% (active)
same,viability,"[14]; at 0.00122 µM, OCI-C5x cells, with rucaparib 10 µM, 100% = cells with rucaparib alone",109% (inactive)
same,viability,"[14]; at 0.00122 µM, OCI-C5x cells, without rucaparib",97.1% (active)
same,viability,"[14]; at 0.00122 µM, OCI-P5x cells, with rucaparib 20 µM, 100% = cells with rucaparib alone",92.3% (active)
same,viability,"[14]; at 0.00122 µM, OCI-P5x cells, without rucaparib",91.4% (active)
same,viability,"[14]; at 0.00488 µM, OCI-C5x cells, with rucaparib 10 µM, 100% = cells with rucaparib alone",103% (inactive)
same,viability,"[14]; at 0.00488 µM, OCI-C5x cells, without rucaparib",93.8% (active)
same,viability,"[14]; at 0.00488 µM, OCI-P5x cells, with rucaparib 20 µM, 100% = cells with rucaparib alone",101% (inactive)
same,viability,"[14]; at 0.00488 µM, OCI-P5x cells, without rucaparib",97.9% (active)
same,viability,"[14]; at 0.0195 µM, OCI-C5x cells, with rucaparib 10 µM, 100% = cells with rucaparib alone",107% (inactive)
same,viability,"[14]; at 0.0195 µM, OCI-C5x cells, without rucaparib",97.1% (active)
same,viability,"[14]; at 0.0195 µM, OCI-P5x cells, with rucaparib 20 µM, 100% = cells with rucaparib alone",89.8% (active)
same,viability,"[14]; at 0.0195 µM, OCI-P5x cells, without rucaparib",99.8% (active)
same,viability,"[14]; at 0.0781 µM, OCI-C5x cells, with rucaparib 10 µM, 100% = cells with rucaparib alone",99.2% (active)
same,viability,"[14]; at 0.0781 µM, OCI-C5x cells, without rucaparib",92.3% (active)
same,viability,"[14]; at 0.0781 µM, OCI-P5x cells, with rucaparib 20 µM, 100% = cells with rucaparib alone",97% (active)
same,viability,"[14]; at 0.0781 µM, OCI-P5x cells, without rucaparib",99.7% (active)
same,viability,"[14]; at 0.313 µM, OCI-C5x cells, with rucaparib 10 µM, 100% = cells with rucaparib alone",110% (inactive)
same,viability,"[14]; at 0.313 µM, OCI-C5x cells, without rucaparib",95.3% (active)
same,viability,"[14]; at 0.313 µM, OCI-P5x cells, with rucaparib 20 µM, 100% = cells with rucaparib alone",97.5% (active)
same,viability,"[14]; at 0.313 µM, OCI-P5x cells, without rucaparib",102% (inactive)
same,viability,"[14]; at 1.25 µM, OCI-C5x cells, with rucaparib 10 µM, 100% = cells with rucaparib alone",98.2% (active)
same,viability,"[14]; at 1.25 µM, OCI-C5x cells, without rucaparib",100% (inactive)
same,viability,"[14]; at 1.25 µM, OCI-P5x cells, with rucaparib 20 µM, 100% = cells with rucaparib alone",100% (inactive)
same,viability,"[14]; at 1.25 µM, OCI-P5x cells, without rucaparib",106% (inactive)
same,viability,"[14]; at 5 µM, OCI-C5x cells, with rucaparib 10 µM, 100% = cells with rucaparib alone",95.5% (active)
same,viability,"[14]; at 5 µM, OCI-C5x cells, without rucaparib",100% (active)
same,viability,"[14]; at 5 µM, OCI-P5x cells, with rucaparib 20 µM, 100% = cells with rucaparib alone",97.5% (active)
same,viability,"[14]; at 5 µM, OCI-P5x cells, without rucaparib",101% (inactive)
same,remaining NAD,[15],10 nM (inactive)
same,luciferase signal,[16],84 AU (inactive)
COc1cc(CNC(=O)CCCC/C=C/C(C)C)ccc1O,inhibition,[3],-19.2%
same,score,[4],0.57
same,rescue above control,[5],10.3
same,cytochrome c release ratio,[6],1.29
same,inhibition of aggregation,[7],71.9%
same,glutamate uptake change,[8],-9.59%
same,aggregation suppression score,[9],0.5
same,inhibition,[1],18.7% (inactive)
same,red/green cell ratio (normalised),[2],0.88 (inactive)
same,normalised cell number,[2]; [18],1.14
same,normalised cell number,[2]; [19],1
same,z-score,[13]; [20],-0.437 (inactive)
same,z-score,[13]; [21],-0.16
same,remaining NAD,[15],10 nM (inactive)
same,luciferase signal,[16],32 AU (inactive)
same,z-score,[17],0.07 (inactive) and 0.225 (inactive)
C=CCCCCCCCCCCCC(O)CC(O)CO (configuration not stated) (tested in a mixture with another compound),inhibition,[1],-8.17% (inactive)
same,red/green cell ratio (normalised),[2],0.87 (inactive)
same,normalised cell number,[2]; [18],1.32
same,normalised cell number,[2]; [19],1.14
